# Reference: the supplement of paper PMC10981050
# “And” between values parts separate entries of the source, which are not always exact repeats. Equal entries are not always repeated. Structures can show the parent of a compound that is named as a salt.
# Assays:
# Assay in all cases: cell viability relative to vehicle control; higher = less cytotoxic
# Conditions in all cases: 10 µM
# [1] = test system: K562
# Summary of the method: (§1)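 Each screen used CRISPR-edited mutant and wild-type clones from four leukaemia lines. Compounds were acoustically dispensed at a single 10 µM dose, and CellTiter-Glo luminescence was read after 48 h with the supernatant first removed. Viability was analysed in Genedata Screener and given as percent of the on-plate vehicle control.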
# [2] = test system: MARIMO
# Summary of the method: as §1
# [3] = test system: MOLM14
# Summary of the method: as §1
# [4] = test system: OCI-AML2
# Summary of the method: as §1
Compound,cell viability ([1]; SRSF2 genotype: SRSF2 P95H/wt),cell viability ([1]; SRSF2 genotype: SRSF2 wt/wt),cell viability ([2]; SRSF2 genotype: SRSF2 P95H/wt),cell viability ([2]; SRSF2 genotype: SRSF2 wt/wt),cell viability ([3]; SRSF2 genotype: SRSF2 P95H/wt),cell viability ([3]; SRSF2 genotype: SRSF2 wt/wt),cell viability ([4]; SRSF2 genotype: P95H/wt),cell viability ([4]; SRSF2 genotype: wt/wt)
CCc1cc(Nc2nccc(-c3c(-c4ccc(OC)c(C(=O)Nc5c(F)cccc5F)c4)nc4ccccn34)n2)c(OC)cc1N1CCC(N2CCN(S(C)(=O)=O)CC2)CC1,88.6% and 96.3%,97.3%,106%,108%,105%,100%,93.9%,98.7%
CC1(C)S[C@@H]2[C@H](NC(=O)[C@H](N)c3ccccc3)C(=O)N2[C@H]1C(=O)OCOC(=O)[C@@H]1N2C(=O)C[C@H]2S(=O)(=O)C1(C)C [Sultamicillin],100% and 98.8%,106%,93.1%,101%,97.2%,102%,103%,116%
c1ccc2c(CCNc3ccc(Nc4ccncc4)cc3)c[nH]c2c1,28.3% and 44.5%,46%,21.3%,44.4%,0.51%,0.5%,0.66%,2%
CN(Cc1cc(Br)cc(Br)c1N)C1CCCCC1 [Bromhexine HCl],96.8% and 96.7%,92.8%,86.6%,99.2%,96.7%,99.4%,92.2%,98.7%
"COc1cc2oc(-c3ccccc3)cc(=O)c2c(OC)c1OC [5,6,7-Trimethoxyflavone]",109% and 110%,107%,99.9%,96.3%,111%,110%,85.1%,87.3%
COc1cc(O)c(C(=O)/C=C/c2ccccc2)c(OC)c1 [Flavokawain B],23.3% and 39%,58%,34.5%,39%,22.6%,11.3%,22.8%,25.2%
COc1cc2c[n+](C)c3c4cc5c(cc4ccc3c2cc1OC)OCO5 [Nitidine Chloride],,46.1%,38.6%,34.6%,0.55%,0.7%,0.61%,0.76%
CC(=O)c1ccccc1O [2'-Hydroxyacetophenone],101% and 100%,99.4%,99.1%,96.6%,105%,101%,102%,105%
CC1(C)S[C@@H]2[C@H](NC(=O)C(C(=O)O)c3ccccc3)C(=O)N2[C@H]1C(=O)O (stereo partly drawn) [Carbenicillin disodium],93.2% and 88.7%,97.2%,90.3%,98.8%,98.6%,95.4%,95%,93%
C[N+](C)(C)CC(O)CC(=O)[O-] (racemic) [DL-Carnitine hydrochloride],101% and 105%,98.8%,98.4%,106%,98.1%,103%,102%,101%
CCCCCCCCc1ccc(CCC(N)(CO)CO)cc1 [Fingolimod (FTY720) HCl],0.63%,0.58%,0.4%,0.42%,0.4%,0.39%,0.36%,0.44%
CN1CCN(CCCN2c3ccccc3Sc3ccc(C(F)(F)F)cc32)CC1 [Trifluoperazine 2HCl],25.7% and 36.9%,46.2%,52.5%,50.8%,45.9%,58.7%,47.6%,46.7%
CN(C)CCOc1ccc(-c2nc(-c3ccncc3)c(-c3ccc4c(c3)CC/C4=N\O)[nH]2)cc1,1.3% and 2.07%,0.83%,11.5%,4.32%,30.2%,49.3%,6.47%,15.8%
Nc1nnc(-c2cccc(Cl)c2Cl)c(N)n1 [Lamotrigine],95.7% and 94.8%,95%,94.7%,107%,102%,103%,101%,98.3%
O=C(NC1CCNCC1)c1n[nH]cc1NC(=O)c1c(Cl)cccc1Cl,,26.4% and 27.1%,13.2% and 15.4%,6.7% and 6.57%,3.09% and 4.11%,0.56% and 0.84%,5.65% and 5.71%,17.9% and 18%
O=C1CCc2c(ccc3ccccc23)O1 [Splitomicin],105% and 97%,95.4%,103%,107%,98.7%,99.5%,96.9%,102%
O=C(O)CC(C(=O)O)n1c(O)c(C2=c3cc(Br)ccc3=NC2=O)sc1=S (stereo not drawn),96.1% and 99.4%,99.6%,97.7%,100%,81.8%,89.4%,113%,103%
CC(=O)OCOC(=O)CN(CC(=O)OCOC(C)=O)c1ccccc1OCCOc1ccccc1N(CC(=O)OCOC(C)=O)CC(=O)OCOC(C)=O,18.9% and 10.1%,6.38%,1.03%,0.7%,0.2%,0.25%,2.33%,4.73%
O=C(O)C(=O)O.[NH-]C1CCCCC1[NH-].[Pt+2] (stereo not drawn) [Oxaliplatin (Eloxatin)],,72.8%,22%,62%,56.1%,48.2%,23.8%,62.9%
c1nc2c(NC3CCCCC3)nc(Nc3ccc(N4CCOCC4)cc3)nc2[nH]1 [Reversine],,70.6%,38%,33.8%,9.79%,7.29%,10.8%,16.3%
CC(C)Nc1cc(-c2c[nH]c(C(=O)N[C@H](CO)c3cccc(Cl)c3)c2)c(Cl)cn1,73.3% and 90.4%,81.5%,37.9%,40%,48.8%,34.9%,41.8%,37.6%

Compound,cell viability ([1]; SRSF2 genotype: SRSF2 P95H/wt),cell viability ([1]; SRSF2 genotype: SRSF2 wt/wt),cell viability ([2]; SRSF2 genotype: SRSF2 P95H/wt),cell viability ([2]; SRSF2 genotype: SRSF2 wt/wt),cell viability ([3]; SRSF2 genotype: SRSF2 P95H/wt),cell viability ([3]; SRSF2 genotype: SRSF2 wt/wt),cell viability ([4]; SRSF2 genotype: P95H/wt),cell viability ([4]; SRSF2 genotype: wt/wt)
COCCNc1cc(NC(=O)N2CCCc3cc(CN4CCN(C)CC4=O)c(C=O)nc32)ncc1C#N,94% and 103%,89.4%,96.9%,106%,100%,98.2%,112%,109%
NC(CO)C(=O)NNCc1ccc(O)c(O)c1O (stereo not drawn) [Benserazide HCl],,80.2%,103%,95.5%,85.3%,71.6%,94.2%,99.5%
CNC(=O)c1ccccc1Oc1nc(Nc2cc(OC)c(OC)c(OC)c2)ncc1Br,,90.6%,52.5%,55.3%,8.58%,5.16%,11.6%,19%
CCCCCOC(=O)Nc1nc(=O)n([C@@H]2O[C@H](C)[C@@H](O)[C@H]2O)cc1F [Capecitabine (Xeloda)],102% and 99.8%,104%,99.7%,108%,101%,101%,92.8%,99.2%
C[C@@H]1CCN(C(=O)CC#N)C[C@@H]1N(C)c1ncnc2[nH]ccc12,,99.6% and 112%,97.6% and 104%,99.8% and 112%,85.3% and 95.7%,104%,96.5% and 99.1%,93.8% and 101%
Cc1ccccc1C(C(=O)NC1CCCCC1)N(C(=O)Cn1ccnc1C)c1cccc(F)c1 (stereo not drawn),103% and 101%,97.1%,99.2%,98.6%,100%,99.8%,101%,105%
CCNC(=O)C#Cc1ccc2c(C(=Nc3ccc(CN(C)C)cc3)c3ccccc3)c(O)[nH]c2c1,,53.4%,26.7%,25.1%,4.97%,7.91%,11.9%,17.2%
COc1ccc(C[C@@H]2c3cc(Oc4cc(C[C@@H]5c6cc(OC)c(OC)cc6CCN5C)ccc4O)c(OC)cc3CCN2C)cc1 [Neferine],109% and 107%,99%,104%,120%,106%,109%,102%,102%
CC(C)c1onc(-c2c(Cl)cccc2Cl)c1COc1ccc(/C=C/c2cccc(C(=O)O)c2)c(Cl)c1,95.1% and 94.7%,99.7%,94.5%,98.6%,95.5%,97.3%,69.3%,82%
CCN1CCN(C(=O)N[C@@H](C(=O)N[C@@H]2C(=O)N3C(C(=O)O)=C(CSc4nnnn4C)CS[C@H]23)c2ccc(O)cc2)C(=O)C1=O [Cefoperazone (Cefobid)],100% and 97.5%,91.7%,104%,101%,98.1%,97.3%,100%,104%
O=C(COc1ccc(Cl)cc1)NC1CCC(NC(=O)COc2ccc(Cl)cc2)CC1 (stereo not drawn) [ISRIB (trans-isomer)],96.3% and 97.5%,100%,103%,102%,107%,98.7%,99.2%,95.9%
COc1cc([C@@H]2c3cc4c(cc3[C@@H](O[C@@H]3O[C@@H]5CO[C@@H](C)O[C@H]5[C@H](O)[C@H]3O)[C@H]3COC(=O)[C@H]23)OCO4)cc(OC)c1O [Etoposide (VP-16)],,82%,7.2%,6.84%,15.3%,4.31%,13%,14.8%
COc1ccc(F)c(F)c1C(=O)c1cnc(NC2CCN(S(C)(=O)=O)CC2)nc1N,,54.3%,11.3%,12.1%,1.28%,0.27%,3.74%,15.6%
CC1(C)CC[C@]2(C(=O)O)CC[C@]3(C)C(=CC[C@@H]4[C@@]5(C)CC[C@H](O[C@@H]6O[C@H](C(=O)O)[C@@H](O)[C@H](O[C@@H]7OC[C@@H](O)[C@H](O)[C@H]7O)[C@H]6O)C(C)(C)[C@@H]5CC[C@]43C)[C@@H]2C1 [Momordin Ic],,88.8%,103%,108%,110%,103%,97.2%,96.6%
CNC(=O)c1ccccc1Nc1nc(Nc2ccc(N3CCOCC3)cc2OC)ncc1Cl,,113%,44.3%,39.6%,9.8%,6.5%,13.3%,20.4%
Cc1coc2c1C(=O)C(=O)c1c-2ccc2c1CCCC2(C)C [Tanshinone IIA (Tanshinone B)],,52.2%,98.2%,89%,88.8%,79.7%,84.1%,83.3%
Cc1cc(C)c(Nc2ccnc(Nc3ccc(C#N)cc3)n2)c(C)c1 [Dapivirine (TMC120)],,45.5%,86%,70.6%,75%,81.1%,69%,31.3%
NC(=O)c1cccc(-c2cc(Nc3ccc(OC(F)(F)F)cc3)ncn2)c1,,26.8%,70.1%,58.7%,102%,102%,43.7%,55.3%
C[C@H]1O[C@@H](O[C@H]2CC[C@@]3(C)[C@@H](CC[C@]4(C)[C@@H]3C=C[C@]35OC[C@@]6(CCC(C)(C)C[C@H]63)[C@@H](O)C[C@]54C)[C@]2(C)CO)[C@H](O)[C@@H](O[C@@H]2O[C@H](CO)[C@@H](O)[C@H](O)[C@H]2O)[C@H]1O [Saikosaponin A],,23.1%,40.9%,46.1%,23.8%,28.7%,42.2%,45%
Nc1cc(N)c(N)cc1N,,69.4%,104%,109%,96.3%,105%,103%,103%
NC(=O)Nc1sc(-c2ccc(F)cc2)cc1C(N)=O,,79.8%,56.3%,50%,20.5%,11%,20.2%,26.5%
